Bioassay records (PubChem BioAssay)
A selection: hits, their analogues and other compounds. The true share with any hit is near 13%.
USP30 inh – inhibitors of human USP30 deubiquitinase | purified USP30, Ub-rhodamine cleavage fluorescence | actives 5.3% (n = 47,000) | inhibition, % at 25 µM
USP8 inh – inhibitors of human USP8 deubiquitinase. inhibition, % at 20 µM. actives 4.2% (n = 47,000). Ubiquitin carboxyl-terminal hydrolase 8 (Homo sapiens), P40818. purified USP8, Ub-rhodamine cleavage fluorescence, 30 min
USP28 block – inhibitors of human USP28 deubiquitinase. Ubiquitin carboxyl-terminal hydrolase 28 (Homo sapiens), Q96RU2. AID 1645857, 2021. purified USP28, Ub-rhodamine cleavage fluorescence, 30 min. actives 3% (n = 47,000). inhibition, % at 25 µM
Target sequence (Q96RU2 whole entry, looked up): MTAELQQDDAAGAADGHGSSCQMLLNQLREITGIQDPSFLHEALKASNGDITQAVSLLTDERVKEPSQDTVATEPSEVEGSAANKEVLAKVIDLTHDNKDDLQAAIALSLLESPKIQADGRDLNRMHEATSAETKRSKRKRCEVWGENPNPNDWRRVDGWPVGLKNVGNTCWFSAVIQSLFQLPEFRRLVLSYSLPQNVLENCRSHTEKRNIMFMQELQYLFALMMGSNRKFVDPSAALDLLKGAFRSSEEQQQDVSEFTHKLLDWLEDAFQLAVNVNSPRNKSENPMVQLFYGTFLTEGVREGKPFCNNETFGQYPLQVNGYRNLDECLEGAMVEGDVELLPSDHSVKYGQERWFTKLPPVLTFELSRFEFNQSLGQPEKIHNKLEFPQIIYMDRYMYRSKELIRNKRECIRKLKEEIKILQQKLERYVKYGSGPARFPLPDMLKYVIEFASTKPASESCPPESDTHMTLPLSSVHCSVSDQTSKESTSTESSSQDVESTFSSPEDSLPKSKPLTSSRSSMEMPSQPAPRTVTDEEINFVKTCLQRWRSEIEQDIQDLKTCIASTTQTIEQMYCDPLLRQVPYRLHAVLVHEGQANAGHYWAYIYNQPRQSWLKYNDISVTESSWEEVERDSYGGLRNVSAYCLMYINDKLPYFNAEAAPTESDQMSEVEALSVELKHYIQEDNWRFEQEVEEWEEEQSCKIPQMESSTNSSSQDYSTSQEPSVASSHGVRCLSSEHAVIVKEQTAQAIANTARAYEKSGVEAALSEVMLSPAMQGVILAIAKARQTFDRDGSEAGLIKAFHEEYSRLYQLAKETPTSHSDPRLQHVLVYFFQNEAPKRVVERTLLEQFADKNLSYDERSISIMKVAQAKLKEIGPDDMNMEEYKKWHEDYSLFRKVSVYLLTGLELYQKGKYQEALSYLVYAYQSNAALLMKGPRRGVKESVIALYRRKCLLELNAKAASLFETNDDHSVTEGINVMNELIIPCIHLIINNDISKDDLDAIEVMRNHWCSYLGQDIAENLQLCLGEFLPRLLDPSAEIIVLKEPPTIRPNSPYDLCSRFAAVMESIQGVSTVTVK
USP17 inh – inhibitors of human USP17 deubiquitinase; Ubiquitin carboxyl-terminal hydrolase 17-like protein 5 (Homo sapiens), A8MUK1; inhibition, % at 50 µM; purified USP17, Ub-rhodamine cleavage fluorescence, 3 h; AID 1645855, 2021; actives 6.5% (n = 47,000)
* marks the source's active call; other numbers are inactive results; x = no result shown. Cut-off read from the data, not from the text of the source: active = inhibition above about 30%; inactive = the rest.

SMILES	USP30 inh	USP8 inh	USP28 block	USP17 inh
CCc1cc2c(=O)n(Cc3ccco3)c(SCC(=O)Nc3ccccc3O)nc2s1	44*	11	13	x
Cc1cc(C(F)(F)F)n(-c2ccc(NC(=O)Nc3cccc(C(F)(F)F)c3)cc2)n1	-5	15	43*	39*
Cc1noc2nc(C)n(CC(=O)NCCC3=CCCCC3)c(=O)c12	14	-1	6	9
O=C1NCc2ccccc2CC12CCCN(Cc1ccc3ccccc3n1)C2 (stereo unspecified)	-106	-49	-15	-19
CC(=O)Nc1ccc(C(=O)Nc2cccc(-c3noc(C)n3)c2)cc1	x	4	x	48*
CN1CC(=O)N(C2CCNC2)Cc2c(NC3Cc4ccccc4C3)ncnc21 (stereo unspecified)	12	12	20	50*
N#Cc1cccc(NC(=O)c2[nH]nc3c2COc2ccccc2-3)c1	-76	72*	-15	-23
Cc1ccc2c(Nc3ccccc3)c(-c3nc(C4CC4)no3)cnc2n1	-189	-6	48*	5
CCOc1ccc(-c2nc(NC(=O)c3cnccn3)sc2C)cc1	-7	-3	5	-17
O=C(NC1CCCCCC1)c1cn(Cc2ccccc2)nc1-c1cccnc1	14	4	-2	2
Oc1sc(C=Nc2ccc(F)cc2)c2ccccc12	-3	68*	9	24
CCOC(=O)c1ccc(-n2c(CN3CCN(c4cc(C)ccc4C)CC3)nc3ccc([N+](=O)[O-])cc3c2=O)cc1	30*	20	12	12
COC(=O)c1ccc(CSc2nnc(CNC(=O)COc3ccc(Cl)cc3)o2)o1	-10	-8	-7	-15
Cc1cccc(C)c1OCC(=O)N(C)Cc1cc(=O)[nH]c2ccccc12	12	3	3	14
O=C(Nc1cccc([N+](=O)[O-])c1)Nc1ccc2snnc2c1	-16	95*	6	-5
COc1cc(-c2ccccn2)nc2cnsc12	13	-3	8	0
C(=C\c1nc(-c2cccc(-c3ccn[nH]3)c2)no1)/c1ccco1	-178	35*	-30	-5
O=C(N[C@H]1CCCc2ccccc21)c1cc(-c2ccco2)on1	-155	33*	0	47*
O=C(c1cnn2cccnc12)N1CCn2c(nnc2C2CC2)C1	27	26	16	18
COc1cc(O)c2c(=O)cc(C)oc2c1CC=C(C)C	31*	7	30	38*
COc1ccc(CNC(=O)c2ccc(CNS(=O)(=O)c3ccc(NC(C)=O)cc3)cc2)cc1	37*	19	13	41*
N#Cc1ccc(NC(=O)COC(=O)c2ccccc2Nc2ccccc2)cc1	5	7	27	34*
O=C(CCCn1c(SCC(=O)Nc2cccc(C(F)(F)F)c2)nc2ccccc2c1=O)NCCc1ccccc1	35*	-13	14	24
Cc1cc(C)c2nc(N3CCCC(C(=O)NCCc4ccc(Cl)cc4)C3)sc2c1 (stereo unspecified)	1	2	1	5
CCC(C(=O)Nc1ccc(-c2nc3cccnc3s2)cc1)c1ccccc1 (stereo unspecified)	-138	36*	-57	-49
SMILES	USP30 inh	USP8 inh	USP28 block	USP17 inh
Cc1cc(NC(=O)COc2ccc3oc4c(c3c2)CCCC4)n(-c2ccccc2)n1	x	19	x	73*
O=C(CSc1cn(Cc2cccc(F)c2)c2ccccc12)Nc1ccccc1C(F)(F)F	18	-11	13	11
N#CCOc1ccccc1C1=NO[C@]2(C(=O)Nc3ccccc32)[C@H]1C(=O)c1ccccc1	1	5	1	-4
NS(=O)(=O)c1ccc(CCNC(=O)c2cc(-c3ccc4c(c3)OCO4)nc3ccccc23)cc1	-32	31*	14	-18
Cc1ccc2c(c1)c1nc3ccccc3nc1n2Cc1ccccc1OCCC(C)C	-42	0	-3	-6
COc1cccc2c1C(=O)c1ccc3c(c1C2=O)C(=O)C[C@@H](C)[C@@H]3O	-8	17	10	45*
CNC(=O)c1cnc2n1CCN(C(=O)Cc1ccc(C)cc1)C2	-1	-86	0	-8
COc1cccc(CNC(=O)c2c(N3CCCC3=O)c3cc(C)ccc3n2C)c1	13	4	6	1
O=C(/C=C/c1ccc(Cl)cc1)N1CCc2ccccc2C1	5	3	0	x
COc1ccc2c(c1)CC(C(=O)NC1CCN(Cc3ccccc3)CC1)CO2 (stereo unspecified)	7	6	7	19
O=c1[nH]c(C2CCN(S(=O)(=O)c3ccccc3)CC2)nc2c1nnn2Cc1c(Cl)cccc1Cl	39*	16	27	10
Cc1cc(OCC(=O)Nc2ccccc2C(=O)Nc2ccccc2)ccc1Cl	4	21	-6	3
Cc1ccc(NC(=O)N2CCC(c3nc(C(=O)N4CCCC4)c(C)o3)CC2)cc1	33*	0	6	4
O=C(CSc1nnc(-c2cccnc2)o1)Nc1ccc(F)cc1	27	16	3	16
CN(C)C(=O)CSc1nnc(-c2cccc(Cl)c2)n1-c1ccc(Cl)c(C(F)(F)F)c1	47*	1	11	68*
CNc1cc(C)nc(C2COCCN2C(=O)c2cccc(OC)c2)n1 (stereo unspecified)	0	-9	-11	1
O=C1CC(C(=O)Nc2ccc(F)cc2)n2nc(SCc3ccccc3)nc2N1 (stereo unspecified)	58*	12	28	2
O=C(OC(C(=O)c1c[nH]c2ccccc12)c1ccccc1)c1ccc(S(=O)(=O)N2CCCc3ccccc32)cc1 (stereo unspecified)	-160	-34	-56	-71
O=C(CN1CCc2ccccc21)Nc1cc(C(=O)O)ccc1O	-12	49*	2	6
COc1cccc(-n2c(=O)[nH]c3c(c2=O)C(C)(C)Cc2ccccc2-3)c1	-54	7	-5	4
COc1ccc(-c2nc(-c3nnn(Cc4cccc(F)c4)c3C)no2)cc1OC	4	-1	21	7
CCOC(=O)C1(Cc2cc(-c3ccc(F)cc3)no2)CCCN(Cc2cnc(C)n2C)C1 (stereo unspecified)	36*	18	16	11
CC(=O)c1ccc(S(=O)(=O)NC(C)C(=O)Nc2ccccn2)cc1 (stereo unspecified)	-72	-1	-2	-26
O=C(Nc1cc(Cl)ccc1-n1cncn1)c1ccc(S(=O)(=O)N2CCCC2)cc1	66*	-1	18	23
O=C(NC1CCCc2ccccc21)c1cc(=O)[nH]c2ccccc12 (stereo unspecified)	-44	0	-4	41*
CCOC(=O)CC(NC(=O)CCc1c(C)nc2c(c1C)c(=O)n(C)c(=O)n2C)c1ccc(C)cc1 (stereo unspecified)	31*	3	4	14
